Measurements: PubChem BioAssay (NCATS)
Results filed as inconclusive are left out. Calls of active or inactive are those of the source. The call rests on the fitted dose curve; in most records, active means well fitted curve in the direction sought with a large enough effect; inconclusive means small, poorly fitted or top-dose-only effect, or another doubt; inactive means no such curve, though single readings can be large; an effect the other way counts as inactive or inconclusive.

How the values were obtained:
[1] = molecular target: Alpha-galactosidase A (Homo sapiens) (UniProt P06280); assay: Counterscreen for Glucocerebrosidase Inhibitors: qHTS Assay for Human alpha-Galactosidase at pH 4.5 (AID 992)
Chain of Alpha-galactosidase A (Homo sapiens) (P06280 whole entry, looked up): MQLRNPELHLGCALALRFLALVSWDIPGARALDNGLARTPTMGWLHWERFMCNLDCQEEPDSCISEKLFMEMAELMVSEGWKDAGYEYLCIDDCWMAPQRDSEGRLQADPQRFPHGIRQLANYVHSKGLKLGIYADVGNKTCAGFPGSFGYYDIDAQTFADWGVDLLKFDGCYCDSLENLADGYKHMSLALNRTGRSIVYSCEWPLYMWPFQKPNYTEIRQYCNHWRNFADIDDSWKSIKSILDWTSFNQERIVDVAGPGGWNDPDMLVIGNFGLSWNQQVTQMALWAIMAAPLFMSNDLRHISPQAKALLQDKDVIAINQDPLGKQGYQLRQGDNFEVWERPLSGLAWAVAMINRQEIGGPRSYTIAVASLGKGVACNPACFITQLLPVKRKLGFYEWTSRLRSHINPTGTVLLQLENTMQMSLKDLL
In short: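 Fluorogenic 4-MU alpha-D-galactoside (80 uM) hydrolysis, 2 nM enzyme, pH 4.5 citrate buffer + 0.005% Tween-20; 20 min RT; NaOH/glycine pH 10 stop; Ex365/Em440. Compounds titrated 0.7 nM–77 uM; Hill-equation AC50.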

[2] = molecular target: alpha-glucosidase (Oryza sativa, rice) (UniProt Q653V4); assay: Counterscreen for Glucocerebrosidase Inhibitors: qHTS Assay for Rice alpha-Glucosidase at pH 5.0 (AID 997)
In short: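 Endpoint fluorogenic assay at pH 5.0: compounds (0.7 nM to 77 uM) titrated against 4 nM rice enzyme and 400 uM 4-MU-alpha-glucoside for 20 min at room temperature; NaOH/glycine stop, read ex 365/em 440 nm, Hill-fitted AC50.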

[3] = Cell Viability - LYMP2-016 (AID 984);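 further: cells exposed to compound for 24 hours at 37 °C; nearly all actives have a fitted effect of over 55% in size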
In short: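 Human lymphoblastoid cells (LYMP2-016), 2500/well in complete medium, preincubated 5 hr at 37 C, then compound-treated 24 hr at 37 C. Intracellular ATP read by CellTiter-Glo luminescence after 30 min at room temperature; AC50 from Hill-equation concentration-response fits.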

[4] = Cell Viability - LYMP2-018 (AID 985);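 further: compound exposure lasted 24 hr at 37 °C; nearly all actives have a fitted effect of over 50% in size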
In short: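 Seed 2500 lymphoblastoid cells per well, incubate 5 hr at 37 C, add compound and incubate 24 hr at 37 C, add CellTiter-Glo, wait 30 min at room temperature, then read luminescence.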

[5] = Cell Viability - LYMP2-022 (AID 987); further: nearly all actives have a fitted effect of over 55% in size
In short: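 Cells were seeded at 2500 per well, rested 5 hr at 37 C, and treated with titrated compounds for 24 hr at 37 C. Cellular ATP was then quantified by luciferase luminescence, and AC50 values were derived from Hill-modelled concentration-response curves.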

[6] = Cell Viability - LYMP2-024 (AID 988); further: nearly all actives have a fitted effect of over 60% in size
In short: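 qHTS cytotoxicity, human lymphoblastoid line, complete medium; 24 h cpd treatment, 37 C; CellTiter-Glo ATP luminescence readout; tetraoctylammonium bromide positive control; AC50 via Hill fit.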

[7] = Cell Viability - LYMP2-026 (AID 989);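 further: cells exposed to compound for 24 h at 37 °C; nearly all actives have a fitted effect of over 50% in size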
In short: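 Cells are seeded at 2500 per well and held 5 hr at 37 C. Compounds are added in concentration series for 24 hr, then CellTiter-Glo reagent is applied and luminescence read.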

[8] = Cell Viability - LYMP1-002 - Assay at 24 hr (AID 993)
In short: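 Acute toxicity is measured as concentration-dependent loss of cellular ATP in a human lymphoblastoid line (Coriell LYMP1-002) after 24 h treatment in complete medium. ATP is quantified by luciferase luminescence and AC50 derived by Hill modelling.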

[9] = Cell Viability - LYMP1-002 - Assay at 40 hr (AID 994); further: nearly all actives have a fitted effect of over 60% in size
In short: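 Cells are plated at 2500 per well and rested 5 hr at 37 C. Compounds are added and incubated 40 hr at 37 C. CellTiter-Glo reagent is added for 30 min at room temperature before luminescence is read.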

[10] = Cell Viability - LYMP2-020 (AID 986);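 further: series mostly up to about 92 µM; cells exposed to compound for 24 h at 37 °C; nearly all actives have a fitted effect of over 55% in size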
In short: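 Seed 2500 cells per well and incubate 5 hr at 37 C. Add compounds at a concentration series and incubate 24 hr at 37 C. Add CellTiter-Glo, wait 30 min at RT, read luminescence, and fit a Hill curve for AC50.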

Measured: outcome

C1COC(NC(C2CC2)C2CC2)=N1
inactive: [1] | [2]

NC(N)=NC(=O)c1nc(Cl)c(N)nc1N
not listed: [10]
inactive: all other assays above

N[C@@H]1CONC1=O
inactive: [1] | [2]

Cn1cnc([N+](=O)[O-])c1Sc1ncnc2nc[nH]c12
inactive: [1] | [8] | [2]

Cc1[nH]c(=O)c(C#N)cc1-c1ccc2nccn2c1
inactive: [1] | [2]

CC(C)(Sc1ccc(CCN(CCCCC2CCCCC2)C(=O)NC2CCCCC2)cc1)C(=O)O
inactive: [1] | [2]

CNC[C@H](O)c1cccc(O)c1
inactive: [1] | [2]

CCOC(=O)N1CCC(=C2c3ccc(Cl)cc3CCc3cccnc32)CC1
inactive: [1] | [2]

CCCC(CCC)C(=O)O
inactive: all assays above

Nc1ccc(S(=O)(=O)Nc2ccnn2-c2ccccc2)cc1
inactive: [1] | [2]

N=c1nc(N2CCCCC2)cc(N)n1O
inactive: [1] | [2]

Cc1oncc1C(=O)Nc1ccc(C(F)(F)F)cc1
inactive: [1] | [2]

NNCCc1ccccc1
inactive: [1] | [2]

Cc1[nH]c(=O)c(C#N)cc1-c1ccncc1
inactive: [1] | [2]

O=NN(CCCl)C(=O)NCCCl
inactive: [1] | [2]

C[C@]12CCC(=O)C=C1CC[C@@H]1[C@@H]2[C@@H](O)C[C@@]2(C)[C@H]1CC[C@]2(O)C(=O)CO
inactive: [1] | [2]

Nc1nc2c(ncn2COCCO)c(=O)[nH]1
inactive: [1] | [2]

Cc1cnc(NC(=O)C2=C(O)c3ccccc3S(=O)(=O)N2C)s1
inactive: [1] | [2]

NCCc1ccc(O)c(O)c1
inactive: [1] | [2]

O=c1[nH]cnc2[nH]ncc12
inactive: all assays above

CC(C)NCC(O)COc1ccc(COCCOC(C)C)cc1 (stereo not drawn)
inactive: [1] | [2]

CC(=O)Oc1ccccc1C(=O)O
inactive: all assays above

CCCCNc1cc(C(=O)O)cc(S(N)(=O)=O)c1Oc1ccccc1
inactive: [1] | [2]

O=C1CCc2cc(OCCCCc3nnnn3C3CCCCC3)ccc2N1
inactive: [1] | [2]

Clc1cccc(Cl)c1NC1=NCCN1
inactive: [1] | [2]

OC(CN1CCC(Cc2ccc(F)cc2)CC1)c1ccc(Cl)cc1 (stereo not drawn)
inactive: [1] | [2]

Cc1cn[nH]c1
inactive: [1] | [2]

CCOC(=O)C1=C[C@@]2(CC)CCCN3CCc4c(n1c1ccccc41)[C@H]32
inactive: [1] | [2]

NC[C@H](O)c1ccc(O)c(O)c1
inactive: [1] | [2]

NC(=O)c1cnccn1
inactive: all assays above

Nc1nc2ccc(OC(F)(F)F)cc2s1
inactive: [1] | [2]

NS(=O)(=O)c1cc2c(cc1Cl)NC=NS2(=O)=O
inactive: all assays above

Cc1ccc(N(CC2=NCCN2)c2cccc(O)c2)cc1
inactive: [1] | [2]

O=c1n(CCCN2CCN(c3cccc(Cl)c3)CC2)nc2ccccn12
inactive: [1] | [2]

CN1CCN(CCCN2c3ccccc3Sc3ccc(C(F)(F)F)cc32)CC1
inactive: [1] | [2]
